# Reference: PubChem BioAssay (Tox21)
# Inconclusive results are not listed. A call without a number means that no potency is given here. Calls of active or inactive are those of the source. Calls come from the whole dose curve; as a rule, active = well fitted cell-killing curve with a large enough effect in the repeat runs; inconclusive = weak or mixed curves, or effect the other way; inactive = no such curve, though single readings can be large or run the other way.
# Experiment: qHTS assay to identify small molecule antagonists of the glucocorticoid receptor (GR) signaling pathway - cell viability counter screen (AID 720693); note: nearly all actives have a fitted effect of over 55% in size
# Conditions: GR-bla HeLa viability, CellTiter-Glo luminescence, 18 h, with 5 nM dexamethasone present; series mostly up to 58.5 µM
row,Structure (SMILES),Potency
1,OCC1CC2CC1C1CCC(CO)C21 (configuration not stated),inactive
2,O=C(O)Cn1c(C(=O)Nc2nc(-c3ccccc3Cl)cs2)cc2ccccc21,inactive
3,CCC(=O)OC(C)(C)C1CC=C(C)CC1 (configuration not stated),inactive
4,CCCCOCCOCCOCCOCCO,inactive
5,N=C(N=C(N)N)N1CCOCC1,inactive
6,O=C(O)C1CCC(C(=O)O)CC1 (configuration not stated),inactive
7,CN(C(=O)CCCOc1ccc2[nH]c(=O)ccc2c1)C1CCCCC1,inactive
8,CC1=CC(=O)/C(=C(/C)O)C(=O)O1,inactive
9,O=C1c2cccc(O)c2C(=O)c2c(O)cc(CO)cc21,inactive
10,CC(=O)O[C@@H]1C(=O)O[C@@H]2[C@H]1OC(=O)[C@@H]2OC(C)=O,inactive
11,CCOC(=O)C1=C(C)NC(C)=C(C(=O)OC)C1c1cccc([N+](=O)[O-])c1 (configuration not stated),inactive
12,CC(C)c1ccc2c(C(C)C)cc(C(C)C)c(S(=O)(=O)O)c2c1,inactive
13,CC1=CCC(C(C)C)C=C1 (configuration not stated),inactive
14,CCCOc1ccc2nc(NC(=O)OC)[nH]c2c1,inactive
15,NC(N)=N/N=C/c1c(Cl)cccc1Cl,inactive
16,CCCCC(CC)(CO)CO,inactive
17,CCN(CC)CCNC(C(=O)OCCC(C)C)c1ccccc1 (configuration not stated),inactive
18,Cc1ccccc1N=Nc1ccc(N=Nc2c(O)ccc3ccccc23)c(C)c1,inactive
19,Cc1cc(NC(=O)C(=O)O)cc(C)c1Oc1ccc(O)c2c1CCC2,inactive

row,Structure (SMILES),Potency
1,CC[C@H](C)[C@H](N)C(=O)O,inactive
2,Oc1ccc(Cc2ccccc2)cc1,inactive
3,Cc1cccc(OCCOc2cccc(C)c2)c1,inactive
4,CCN(CC)CCc1nc(-c2ccccc2)no1,inactive
5,CC(C)=CCCC(C)CC=O (configuration not stated),inactive
6,CCN(CC)CCOC(=O)C1(c2ccccc2)CCCC1,inactive
7,O=[N+]([O-])c1cc[n+]([O-])cc1,inactive
8,O=CNc1ccccc1,inactive
9,CC(=O)N(O)CCCCCNC(=O)CCC(=O)N(O)CCCCCNC(=O)CCC(=O)N(O)CCCCCN,inactive
10,OCCC1CCCCN1 (configuration not stated),inactive
11,CCN1CCC[C@H]1CNC(=O)c1c(OC)ccc(Br)c1OC,inactive
12,CCOC(=O)C1=NN(c2ccccc2)C(=O)C1,inactive
13,CCCc1ccccc1,inactive
14,CN(C)C/C=C(/c1ccc(Br)cc1)c1cccnc1,inactive
15,CCOc1cc(OCC)c(C(=O)CCC(=O)O)cc1OCC,inactive
16,CCCCOC(=O)c1ccccc1C(=O)OCC(CC)CCCC (configuration not stated),inactive
17,CN(C)CCCNCCCN,inactive
18,CCCCCC(CO)CCC (configuration not stated),inactive
19,CC(=O)OCCc1ccccc1,inactive

# Experiment: qHTS assay for identifying genotoxic compounds that show differential cytotoxicity against isogenic chicken DT40 cell lines with known DNA damage response pathways - wild type cell line (AID 743012); note: nearly all actives have a fitted effect of over 60% in size; note: potency is the fitted concentration of half-maximal effect
# Conditions: DT40 wild type chicken cells viability, CellTiter-Glo, 40 h; series mostly up to 68.4 µM
# Procedure, shortened: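 Cytotoxicity in repair-proficient parental chicken DT40 cells serves as the comparator for Rad54/Ku70- and Rev3-deficient lines. Cells were exposed to compounds for 40 h at 37 C/5% CO2, and ATP-based luminescence (CellTiter-Glo) measured viability.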
row,Structure (SMILES),Potency
1,O=C(O)Cn1c(C(=O)Nc2nc(-c3ccccc3Cl)cs2)cc2ccccc21,inactive
2,CCCCOCCOCCOCCOCCO,inactive
3,N=C(N=C(N)N)N1CCOCC1,inactive
4,CC1=CC(=O)/C(=C(/C)O)C(=O)O1,inactive
5,O=C1c2cccc(O)c2C(=O)c2c(O)cc(CO)cc21,inactive
6,CC(=O)O[C@@H]1C(=O)O[C@@H]2[C@H]1OC(=O)[C@@H]2OC(C)=O,26.6 µM (active)
7,CCOC(=O)C1=C(C)NC(C)=C(C(=O)OC)C1c1cccc([N+](=O)[O-])c1 (configuration not stated),26.6 µM (active)
8,CC1=CCC(C(C)C)C=C1 (configuration not stated),inactive
9,CCCOc1ccc2nc(NC(=O)OC)[nH]c2c1,0.237 µM (active)
10,NC(N)=N/N=C/c1c(Cl)cccc1Cl,11.9 µM (active)
11,CCCCC(CC)(CO)CO,inactive
12,CCN(CC)CCNC(C(=O)OCCC(C)C)c1ccccc1 (configuration not stated),26.6 µM (active)
13,Cc1cc(NC(=O)C(=O)O)cc(C)c1Oc1ccc(O)c2c1CCC2,inactive
14,CC[C@H](C)[C@H](N)C(=O)O,inactive
15,Oc1ccc(Cc2ccccc2)cc1,inactive
16,Cc1cccc(OCCOc2cccc(C)c2)c1,inactive
17,CCN(CC)CCc1nc(-c2ccccc2)no1,inactive
18,CC(C)=CCCC(C)CC=O (configuration not stated),inactive
19,CCN(CC)CCOC(=O)C1(c2ccccc2)CCCC1,26.6 µM (active)
20,O=[N+]([O-])c1cc[n+]([O-])cc1,15.4 µM (active)
21,O=CNc1ccccc1,inactive
22,CCN1CCC[C@H]1CNC(=O)c1c(OC)ccc(Br)c1OC,inactive
23,CCOC(=O)C1=NN(c2ccccc2)C(=O)C1,inactive
24,CN(C)C/C=C(/c1ccc(Br)cc1)c1cccnc1,29.8 µM (active)
25,CCOc1cc(OCC)c(C(=O)CCC(=O)O)cc1OCC,inactive
26,CCCCOC(=O)c1ccccc1C(=O)OCC(CC)CCCC (configuration not stated),inactive
27,CN(C)CCCNCCCN,inactive
28,CCCCCC(CO)CCC (configuration not stated),inactive
29,CC(=O)OCCc1ccccc1,inactive

# Experiment: qHTS assay for identifying genotoxic compounds that show differential cytotoxicity against isogenic chicken DT40 cell lines with known DNA damage response pathways - Rev3 mutant cell line (AID 743014); note: nearly all actives have a fitted effect of over 55% in size; note: potency is the fitted concentration of half-maximal effect
# Conditions: chicken DT40 Rev3-/- viability, CellTiter-Glo, 40 h; series mostly up to 68.4 µM
row,Structure (SMILES),Potency
1,OCC1CC2CC1C1CCC(CO)C21 (configuration not stated),54.5 µM (active)
2,CCC(=O)OC(C)(C)C1CC=C(C)CC1 (configuration not stated),48.6 µM (active)
3,O=C(O)C1CCC(C(=O)O)CC1 (configuration not stated),60.9 µM (active)
4,CN(C(=O)CCCOc1ccc2[nH]c(=O)ccc2c1)C1CCCCC1,inactive
5,CC1=CC(=O)/C(=C(/C)O)C(=O)O1,inactive
6,CC(C)c1ccc2c(C(C)C)cc(C(C)C)c(S(=O)(=O)O)c2c1,inactive
7,CCCOc1ccc2nc(NC(=O)OC)[nH]c2c1,0.237 µM (active)
8,NC(N)=N/N=C/c1c(Cl)cccc1Cl,23.7 µM (active)
9,Cc1ccccc1N=Nc1ccc(N=Nc2c(O)ccc3ccccc23)c(C)c1,inactive
10,CC(C)=CCCC(C)CC=O (configuration not stated),inactive
11,O=[N+]([O-])c1cc[n+]([O-])cc1,inactive
12,CC(=O)N(O)CCCCCNC(=O)CCC(=O)N(O)CCCCCNC(=O)CCC(=O)N(O)CCCCCN,inactive
13,OCCC1CCCCN1 (configuration not stated),inactive
14,CCCc1ccccc1,inactive
15,CC(=O)OCCc1ccccc1,inactive
